Measured values as given in PubChem BioAssay (EPA / NIEHS).
Results filed as inconclusive are left out. Calls of active or inactive are those of the source. The calls were made as follows: active = hit-call score of the fitted dose curve at least 0.9, where 1 is the maximum; inconclusive = response in the unintended direction; inactive = score below 0.9. Where a SMILES comes first, the peptide text is derived from it. Bridges are numbered along the chain shown (N, C = ends).

Legend:
[1] = TOX21_p53_BLA_p3_viability: Viability Assessment in the Tox21 HCT-116 p53 Agonism Beta-lactamase Assay, Phase 3 (AID 2283593);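 also: cells exposed to compound for 16 h before reading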
Outline: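 HCT116 cells, 4000/well, dosed 5 h after plating by pin transfer (217-fold dilution from DMSO stock) and incubated 16 h at 37C, 5% CO2. Viability read as ATP luminescence with CellTiter-Glo after 30 min at room temperature.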

[2] = molecular target: Cellular tumor antigen p53 (Homo sapiens) (UniProt P04637); experiment: TOX21_p53_BLA_p3_ratio: Tox21 HCT-116 p53 Agonism Beta-lactamase Assay, Ratio, Phase 3 (AID 2283596)
Outline: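 HCT116 p53-bla cells (4000/well) given compound in DMSO (217-fold dilution) after 5 h, incubated 16 h at 37C. CCF4-AM substrate 2 h at room temperature; 460/530 nm emission ratio, gain fitted against DMSO.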

[3] = TOX21_p53_BLA_p4_viability: Viability Assessment in the Tox21 HCT-116 p53 Agonism Beta-lactamase Assay, Phase 4 (AID 2283597);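 also: hits lower the luminescence signal meaning cytotoxicity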
Outline: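 Cells plated, 5 h pre-incubation; DMSO compounds pinned (217-fold dilution); 16 h, 37C/5% CO2; CCF4-AM 2 h RT; CellTiter-Glo 30 min RT; luminescence read.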

[4] = molecular target: Cellular tumor antigen p53 (Homo sapiens) (UniProt P04637); experiment: TOX21_p53_BLA_p4_ratio: Tox21 HCT-116 p53 Agonism Beta-lactamase Assay, Ratio, Phase 4 (AID 2283601)
Outline: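 HCT-116 p53 beta-lactamase reporter cells (4000/well) preincubated 5 h, then compound (217-fold dilution of DMSO stock) for 16 h at 37C. CCF4-AM substrate added 2 h at room temperature; 460/530 nm emission ratio fitted upward versus DMSO.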

[5] = molecular target: Cellular tumor antigen p53 (Homo sapiens) (UniProt P04637); experiment: TOX21_p53_BLA_p5_ratio: Tox21 HCT-116 p53 Agonism Beta-lactamase Assay, Ratio, Phase 5 (AID 2283599)
Outline: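 HCT-116 p53-bla cells (4000/well) plated 5 h, dosed with compound (217-fold DMSO dilution) for 16 h at 37 C; CCF4-AM substrate 2 h at room temperature. Activity is the 460/530 nm emission ratio (405 nm excitation), fitted in gain-of-signal direction versus DMSO.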

[6] = TOX21_p53_BLA_p5_viability: Viability Assessment in the Tox21 HCT-116 p53 Agonism Beta-lactamase Assay, Phase 5 (AID 2283600)
Outline: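 4000 cells/well; 5 h pre-incubation; DMSO compounds pin-transferred, 217-fold dilution; 16 h, 37C/5% CO2; CCF4-AM 2 h RT; CellTiter-Glo 30 min RT; luminescence.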

[7] = molecular target: Thyroid hormone receptor alpha (Rattus norvegicus) + Thyroid hormone receptor beta (Rattus norvegicus) (UniProt P18113+P63059); experiment: TOX21_TR_LUC_GH3_Antagonist_Followup: Tox21 GH3 Thyroid Hormone Receptor Antagonism Luciferase Follow-Up Assay (AID 2283942)
Outline: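 Antagonist mode: GH3 cells seeded 1,500/well, compounds at 15 concentrations (92 uM to 5nM final) plus T3 at 1.0 nM final, 24 h at 37C. Luciferase read with ONE-Glo after 30 min at room temperature.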

[8] = molecular target: THRA (gene 7067) (UniProt P10827); experiment: TOX21_TRA_COA_Antagonist_Followup_ratio: Tox21 Thyroid Hormone Receptor alpha Antagonism through Coactivator Recruitment Follow-Up Assay, Ratio (AID 2283953)
Outline: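 This follow-up to the GH3 luciferase screen checks specificity in a cell-free format. It measures SRC-2 coactivator peptide binding to TRα LBD by TR-FRET and scores loss of ratio signal relative to DMSO.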

[9] = molecular target: THRB (gene 7068) (UniProt P10828); experiment: TOX21_TRB_BLA_Antagonist_Followup_ratio: Tox21 Thyroid Hormone Receptor beta Antagonism Beta-lactamase (BLA) Follow-Up Assay, Ratio (AID 2283958)
Outline: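 GAL4-DBD/human TRβ-LBD fusion in GeneBLAzer UAS-bla HEK293T cells, 3,000 cells/well in phenol red-free DMEM with 2% charcoal-stripped FBS; compounds at 11 concentrations in triplicate, 18 h at 37C. CCF4-AM substrate 2 h, 460:530 nm ratio relative to DMSO.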

[10] = TOX21_TRB_BLA_Antagonist_Followup_viability: Viability Assessment in the Tox21 Thyroid Hormone Receptor beta Antagonism Beta-lactamase (BLA) Follow-Up Assay (AID 2283961)
Outline: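 TRβ-bla HEK293T (human TRβ LBD fused to GAL4 DBD), 3,000 cells/well, 2% charcoal-stripped FBS, phenol red-free medium; 18 h compound exposure, 37C; CellTiter-Glo 30 min RT; luminescence, loss-of-signal readout.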

[11] = molecular target: THRB (gene 7068) (UniProt P10828); experiment: TOX21_TRB_COA_Antagonist_Followup_ratio: Tox21 Thyroid Hormone Receptor beta Antagonism through Coactivator Recruitment Follow-Up Assay, Ratio (AID 2283967)
Outline: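 Cell-free TR-FRET: GST-TRb LBD (5.0 nM) with fluorescein-SRC-2 peptide (200 nM) and Tb anti-GST antibody (2 nM), 0.10% BSA. 520:495 nm emission ratio normalized to DMSO (0%) and T3 (100%).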

[12] = molecular target: Retinoic acid receptor RXR-alpha (Homo sapiens) (UniProt P19793); experiment: TOX21_TR_RXR_BLA_Antagonist_Followup_ratio: Tox21 Thyroid Hormone Receptor beta Retinoid X Receptor alpha (RXRa) Antagonism Beta-lactamase (BLA) Follow-Up Assay, Ratio (AID 2283972)
Outline: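 HEK293T RXRa-bla, 2% charcoal-stripped FBS medium, 16 h compound exposure at 37C, qHTS 11 conc x3. CCF4 FRET ratio ch2/ch1 (460:530), DMSO = baseline, loss-of-signal fit.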

[13] = TOX21_TR_RXR_BLA_Antagonist_Followup_viability: Viability Assessment in the Tox21 Thyroid Hormone Receptor beta Retinoid X Receptor alpha (RXRa) Antagonism Beta-lactamase (BLA) Follow-Up Assay (AID 2283979)
Outline: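 RXRa-bla HEK293T cells (2,500/well, phenol red-free DMEM, 2% charcoal-stripped FBS) were attached 5 h, then exposed to compounds at 11 concentrations in triplicate for 16 h at 37C. Viability measured by CellTiter-Glo ATP luminescence, bidirectional fitting versus DMSO.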

Measured: AC50

Sequence of Cellular tumor antigen p53 (Homo sapiens) (P04637 whole entry, looked up): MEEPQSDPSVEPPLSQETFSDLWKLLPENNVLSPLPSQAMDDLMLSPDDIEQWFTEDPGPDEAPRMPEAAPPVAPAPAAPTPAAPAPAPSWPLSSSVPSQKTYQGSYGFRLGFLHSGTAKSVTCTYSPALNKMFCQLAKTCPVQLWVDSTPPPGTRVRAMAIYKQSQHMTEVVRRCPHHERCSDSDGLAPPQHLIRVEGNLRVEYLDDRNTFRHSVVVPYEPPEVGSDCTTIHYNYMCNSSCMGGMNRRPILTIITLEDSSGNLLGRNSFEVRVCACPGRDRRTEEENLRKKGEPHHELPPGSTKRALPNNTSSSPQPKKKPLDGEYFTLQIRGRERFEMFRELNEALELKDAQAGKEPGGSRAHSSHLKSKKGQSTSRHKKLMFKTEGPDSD
Sequence of THRB (gene 7068) (P10828 whole entry, looked up, the tested form may be a part): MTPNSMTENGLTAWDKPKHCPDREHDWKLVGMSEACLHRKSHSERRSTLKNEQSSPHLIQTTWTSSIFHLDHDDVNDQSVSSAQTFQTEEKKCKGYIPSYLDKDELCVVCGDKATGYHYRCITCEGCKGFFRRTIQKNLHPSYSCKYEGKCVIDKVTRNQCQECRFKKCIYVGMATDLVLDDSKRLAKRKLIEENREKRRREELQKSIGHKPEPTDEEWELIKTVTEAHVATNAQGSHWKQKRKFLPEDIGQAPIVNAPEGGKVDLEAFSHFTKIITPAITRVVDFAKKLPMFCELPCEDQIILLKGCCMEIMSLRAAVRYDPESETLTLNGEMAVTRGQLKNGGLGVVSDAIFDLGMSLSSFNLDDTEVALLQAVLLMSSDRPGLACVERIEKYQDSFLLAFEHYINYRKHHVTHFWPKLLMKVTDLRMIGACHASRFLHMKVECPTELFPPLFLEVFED
Sequence of THRA (gene 7067) (P10827 whole entry, looked up, the tested form may be a part): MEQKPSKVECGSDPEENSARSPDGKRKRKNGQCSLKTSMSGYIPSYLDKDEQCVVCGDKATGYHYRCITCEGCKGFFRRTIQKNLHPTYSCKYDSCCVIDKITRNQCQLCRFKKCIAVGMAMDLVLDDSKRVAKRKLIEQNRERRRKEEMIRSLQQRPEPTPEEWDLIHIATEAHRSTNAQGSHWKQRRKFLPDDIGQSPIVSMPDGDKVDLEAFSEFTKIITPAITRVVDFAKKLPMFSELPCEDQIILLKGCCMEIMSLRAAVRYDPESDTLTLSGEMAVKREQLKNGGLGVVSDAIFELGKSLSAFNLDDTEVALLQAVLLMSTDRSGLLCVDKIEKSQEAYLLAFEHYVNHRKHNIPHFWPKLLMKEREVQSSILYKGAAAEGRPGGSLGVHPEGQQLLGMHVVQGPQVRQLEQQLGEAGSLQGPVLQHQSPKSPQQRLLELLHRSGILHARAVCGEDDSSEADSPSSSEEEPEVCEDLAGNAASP
Sequence of Retinoic acid receptor RXR-alpha (Homo sapiens) (P19793 whole entry, looked up): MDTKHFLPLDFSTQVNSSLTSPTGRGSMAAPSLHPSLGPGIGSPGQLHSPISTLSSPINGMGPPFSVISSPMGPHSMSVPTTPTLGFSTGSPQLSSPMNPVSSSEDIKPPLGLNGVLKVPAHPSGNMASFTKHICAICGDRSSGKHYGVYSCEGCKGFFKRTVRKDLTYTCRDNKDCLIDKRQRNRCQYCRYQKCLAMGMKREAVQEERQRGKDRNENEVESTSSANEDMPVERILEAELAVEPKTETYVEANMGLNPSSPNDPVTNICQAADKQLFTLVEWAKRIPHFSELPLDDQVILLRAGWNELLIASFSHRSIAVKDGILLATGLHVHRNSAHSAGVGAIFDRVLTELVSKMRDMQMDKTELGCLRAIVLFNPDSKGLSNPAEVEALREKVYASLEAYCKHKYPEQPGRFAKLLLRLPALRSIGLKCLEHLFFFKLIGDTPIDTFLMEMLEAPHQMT

CCCCCCCCCCCCCCCC(=O)O[C@@H]1CC(C)=C(/C=C/C(C)=C/C=C/C(C)=C/C=C/C=C(C)/C=C/C=C(C)/C=C/C2=C(C)C[C@@H](OC(=O)CCCCCCCCCCCCCCC)CC2(C)C)C(C)(C)C1
inactive: [2] | [3] | [4]
active: [1] 36.2 µM

O=P(O)(O)OP(=O)(O)OP(=O)(O)O
inactive: [1] | [2] | [5] | [6] | [4]

O=c1oc2c(O)c(O)cc3c(=O)oc4c(O)c(O)cc1c4c23
inactive: [1] | [2] | [5]

BrC(Br)C(Br)Br
inactive: [1] | [2] | [5] | [6]

CN(C)CCCNCCCN
inactive: [1] | [2] | [5] | [6] | [4]

CN[C@@H]1[C@@H](O)[C@@H](O[C@@H]2[C@@H](O)[C@H](O[C@H]3O[C@H](CN)[C@@H](O)[C@H](O)[C@H]3O)[C@@H](N)C[C@H]2NC(=O)C(O)CN)OC[C@]1(C)O (some centres not stated)
inactive: [1] | [2] | [3] | [4]

CN1CCCC(CC2c3ccccc3Sc3ccccc32)C1 (configuration not stated)
active: [7] 15.5 µM | [10] 8.56 µM
inactive: [1] | [2] | [3] | [6] | [8] | [9] | [11] | [12] | [13]

CO[C@H]1O[C@@H]2O[C@@]3(C)CC[C@H]4[C@H](C)CC[C@@H]([C@H]1C)[C@@]24OO3
inactive: [1] | [2] | [5] | [6] | [4]

CC#N
inactive: [1] | [2] | [5]

Cc1ccc(S(=O)(=O)NC(=O)NC2CCCC2)cc1
inactive: [1] | [2] | [5] | [6] | [4]

CCOC(=O)[C@H](CCc1ccccc1)N[C@@H](C)C(=O)N1Cc2cc(OC)c(OC)cc2C[C@H]1C(=O)O
inactive: [1] | [2] | [3] | [6]

CCCCOc1ccc(OCCCN2CCOCC2)cc1
inactive: [1] | [2] | [3] | [6] | [4]

O=C(O)c1ccc(NC(=O)[C@H](Cc2ccc(O)cc2)NC(=O)c2ccccc2)cc1
inactive: [1] | [2] | [3] | [6] | [4]

CC(=O)c1cnccn1
inactive: [1] | [2] | [5] | [4]

O=C(Cn1c(=O)sc2ccc(Cl)cc21)N1CCN(CCO)CC1
inactive: [1] | [2] | [3] | [6] | [4]

Cn1cnc2ncnc(N)c21
inactive: [1] | [2] | [5] | [6] | [4]

Cc1ccc(C(C)(C)c2ccc(C)cc2)cc1
inactive: [1] | [2] | [3] | [4]

CC1(C)OC[C@@H](COC(=O)CCc2ccc(OC[C@@H](O)CNCCNC(=O)N3CCOCC3)cc2)O1
inactive: [1] | [2] | [3] | [5] | [6] | [4]

CC1CCCCN1CCCOC(=O)c1ccccc1 (configuration not stated)
inactive: [1] | [2] | [3] | [6]

Oc1ccc(CCNCCCCCCNCCc2ccccc2)cc1O
inactive: [1] | [2] | [3] | [6] | [4]

N[C@@H](CSCCCO)C(=O)O
inactive: [1] | [2] | [3] | [5] | [6] | [4]

C[C@H]1O[C@H](O[C@H]2[C@H](O)[C@@H](O)[C@@H](O[C@H]3[C@H](O)[C@@H](O)[C@H](O)O[C@@H]3CO)O[C@@H]2CO)[C@H](O)[C@@H](O)[C@@H]1N[C@H]1C=C(CO)[C@@H](O)[C@H](O)[C@H]1O
inactive: [1] | [2] | [5] | [6] | [4]

Cc1cc([N+](=O)[O-])ccc1N
inactive: [1] | [2] | [3] | [5] | [4]

CC(=O)c1ccc(C(C)=O)cc1
inactive: [1] | [2] | [5] | [6]

COc1cc2c(cc1OC)C(C(C(=O)N(CCc1ccc(OC)c(OC)c1OC)CCc1ccc(OC)c(OC)c1OC)c1ccccc1)=NCC2 (configuration not stated)
inactive: [1] | [2] | [3] | [5] | [6] | [4]

Cc1ccc(N)nc1
inactive: [1] | [2] | [3] | [5] | [6] | [4]

N[C@H]1CN(c2c(F)cc3c(=O)c(C(=O)O)cn(C4C[C@H]4F)c3c2Cl)CC12CC2 (some centres not stated)
inactive: [1] | [2] | [3] | [6] | [4]

NCc1ccc(S(N)(=O)=O)cc1
inactive: [1] | [2] | [5] | [6]

NCCCC[C@H](NC(=O)[C@@H]1CCCN1C(=O)[C@@H]1CSSC[C@H](NC(=O)CNC(=O)CNC(=O)CN)C(=O)N[C@@H](Cc2ccc(O)cc2)C(=O)N[C@@H](Cc2ccccc2)C(=O)N[C@@H](CCC(N)=O)C(=O)N[C@@H](CC(N)=O)C(=O)N1)C(=O)NCC(N)=O (H-GGGCYFQNCPKG-NH2; disulfide 4-9)
inactive: [1] | [2] | [5] | [6]

CN(C)C(=O)Oc1ccc[n+](C)c1
inactive: [1] | [2] | [3] | [5] | [6] | [4]
